Screening results from PubChem BioAssay.
Compounds with a hit are over-represented: about 13% of the library has one in this group of screens.
Pf growth 48h: P. falciparum growth inhibition at 48 hours (one generation). P. falciparum luciferase growth in erythrocytes, 48 h. Potency, µM (titrated, usually from 28.7 µM), for the others: at the highest dose activity change, negative = inhibition, actives largely listed as inhibitors. actives 5.9% (n = 310,000). AID 504832; also: potency is read from the fitted curve at half-maximal effect
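Luminescence readout; reporter = integrated firefly luciferase in P. falciparum. RBC culture at 2% hematocrit, 0.1% parasitemia final, 37 C/5% CO2; decreased signal taken as growth inhibition.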
HCV inhibitor: blocks hepatitis C virus | actives 3.4% (n = 340,000) | Huh7.5.1 HCVcc-Cre infection, luciferase reporter, 44 h | Potency, µM (series often up to 41.8 µM), for the others: top-dose activity change, negative = inhibition, usual class: inhibitors; also: potency is read from the fitted curve at half-maximal effect
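Reporter virus HCVcc-Cre (~0.5 moi) infects cells exposed to compound; seeding density 1,000 cells/well with 4 h settling beforehand. Luminescence, 15 sec read, taken 44 h post-infection following a 15 min RT substrate incubation.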
HCMV antiviral: blocks human cytomegalovirus replication; actives 4.5% (n = 410,000); activity change, negative = inhibition, % at 57.5 µM; HFF cells, HCMV-luciferase reporter, 72 h; hits give low values; AID 1259415; in the data active = activity change below about -60%; inconclusive = no clear call, values can overlap the other calls; inactive = above about -39%
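Compounds were evaluated in HFFs infected with an HCMV luciferase reporter virus (MOI 1 PFU/cell). Luciferase in lysates collected 72 h post infection served as the replication measure.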
Pf growth 96h: inhibits malaria parasite growth, 96 h. Potency, µM (top dose mostly 28.7 µM), for inactives: top-dose activity change, negative = inhibition, actives largely listed as inhibitors. actives 6.9% (n = 320,000). P. falciparum luciferase reporter growth, 96 h; also: potency is read from the fitted curve at half-maximal effect
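Readout is luminescence from an integrated firefly luciferase in P. falciparum. Red cells, 2% hematocrit and 0.05% parasitemia final, were cultured with compound through two parasite generations (96 hours) at 37 C, 5% CO2.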
* hit, by the source's call; i = inactive; ? = inconclusive; nt = no result shown; [ ] = remark or other dose. Unless noted, calls follow the shape of the dose curve; as a rule, active = well fitted inhibition curve with a large enough effect; inconclusive = small, poorly fitted or top-dose-only effect, or another doubt; inactive = no such curve, though single readings can be large or run the other way. % is scaled to controls: 0 for no effect and ±100 for the full control effect.

SMILES | Pf growth 48h | HCV inhibitor | HCMV antiviral | Pf growth 96h
CCOc1ccc(C(=O)Nc2ccc3c(c2)OCCO3)cc1Br | nt | nt | 52 | nt
COc1cc(OC)c(NC(=O)Cn2cnc3nc4c(cc3c2=O)CCCC4)cc1Cl | nt | nt | -5 | nt
CCCCOCCCNc1ncnc2c1[nH]c1ccccc12 | 7.4µM* | 8.9µM* | ? | nt
CN(CC(=O)Nc1cccc(F)c1)C(=O)c1ccccc1CCc1ccccc1 | 6.6µM* | ? | -33 | ?
Cc1cc(Cl)nc(-c2ccccc2)n1 | 34% | 11% | ? | i
COc1ccccc1NC(=O)c1cc(S(=O)(=O)N(C)C2CCCCC2)ccc1F | nt | nt | -23 | nt
COc1ccc(-c2ccc(CCC(=O)O)n2CC(=O)Nc2cccc(C(F)(F)F)c2)cc1 | nt | nt | -1 | nt
Cc1cccc(C)c1-n1nnnc1C1(C)CCC(=O)N1C1CC1 (configuration not stated) | nt | nt | -8 | nt
O=S(=O)(c1cc(C(F)(F)F)ccc1Cl)N1CCN(c2ncnc3ccccc23)CC1 | ? | 14µM* | -82* | ?
CC(C)OCCCN1C(=O)c2[nH]nc(-c3ccccc3O)c2C1c1cccc(Cl)c1 (configuration not stated) | 4.1µM* | ? | -15 | -20%
CCOc1ccc2nc(SCC(=O)N3c4ccccc4Sc4ccccc43)c(C#N)cc2c1 | 10µM* | ? | -6 | ?
C/[N+]([O-])=C\c1cccc(OCCN2CCN(c3ncc(C(F)(F)F)cc3Cl)CC2)c1 | 15%[0.00184 µM] | 25µM* | -74* | 6%
O=C(Cc1ccc(Cl)cc1)NC1CC(=O)N(c2ccc3c(c2)OCCO3)C1 (configuration not stated) | nt | nt | 21 | nt
CCC(C(=O)NCCCN1CCN(CCCNC(=O)C(CC)c2ccccc2)CC1)c1ccccc1 (configuration not stated) | ? | ? | -9 | 57%
O=C(Cn1c(=O)n(Cc2ccco2)c(=O)c2ccccc21)Nc1ccc(Cl)cc1Cl | nt | nt | -1 | nt
CCOC(=O)c1nn(-c2ccc(Cl)cc2)c(C)cc1=O | 3% | 10% | -73* | -3%
Cc1cc(Nc2cccc(O)c2)c2ccccc2n1 | ? | nt | nt | 6%
COc1cccc(N=Nc2ccc(O)c3ncccc23)c1 | ? | 6.3µM* | -100* | ?
CCc1ccc(-n2c(=O)c3sc4ccccc4c3n(CC(=O)NC3CCCC3)c2=O)cc1 | nt | nt | -7 | nt
Cn1c(-c2ccccc2)nc2cnc(Nc3cccc(OC(F)(F)F)c3)cc21 | nt | nt | -79* | nt
COc1ccccc1N(C(=O)c1snc(C(N)=O)c1N)C(C(=O)NC1CCCC1)c1ccco1 (configuration not stated) | -17% | 0% | ? | 14%
Cc1ccc(NC(=O)NCCN2C(=O)C3C4C=CC(C4)C3C2=O)cc1 (configuration not stated) | nt | 3% | 110 | ?
Cc1ccc(Cn2ccsc2=NC(=O)CCl)cc1 | ? | 0.56µM* | -99* | ?
Cc1ccc(S(=O)(=O)n2ccc3c(OCCOCCNCc4ccc(F)cc4)cccc32)cc1 | 9.3µM* | ? | -101* | 10µM*
COc1ccc(NC(=O)Nc2c[nH]c(=O)[nH]c2=O)c(OC)c1 | nt | nt | 1 | nt
SMILES | Pf growth 48h | HCV inhibitor | HCMV antiviral | Pf growth 96h
Cc1ccc(-n2nc(C)c3c(C)cc(=O)n(CC(=O)Nc4cc(Cl)ccc4C)c32)cc1 | nt | nt | 15 | nt
Cc1ccnc2nc(C(=O)Nc3cc(Cl)ccc3N3CCOCC3)nn12 | 0.15µM* | -15% | -11 | 0.23µM*
Cn1c(=O)[nH]c(=O)c2c1nc(N1CCCC1)n2CCCSc1nc2ccccc2o1 | ? | -23% | -17 | -2%
CCCCC(=O)Nc1ccc(OCc2cc(=O)n3c(C)csc3n2)cc1 | nt | nt | -12 | nt
Cc1ccc(C(=O)N[C@@H](C)CN2C3=NC[C@H](C)N3C[C@H]2Cc2ccc(O)cc2)cc1Br | 10µM* | nt | nt | 4.1µM*
COc1ccc2c3c(cccc13)C(=O)CC2 | 33% | -9% | -71* | 34%
Cc1ccc(CNS(=O)(=O)c2c(C)[nH]c(C)c2C(=O)N2CCCCC2)o1 | -8% | 18% | -29 | 13µM*
O=C(CSc1nc2ccc(Nc3nc(N4CCOCC4)nc(N4CCOCC4)n3)cc2s1)Nc1ccccc1F | ? | ? | -97* | 10µM*
O=S(=O)(c1cccs1)N1CCN(CCOc2ccc(Cl)cc2)CC1 | -16% | ? | -82* | -12%
Cc1ccc(-n2ccn(CC(=O)c3ccc(F)cc3)c(=O)c2=O)cc1C | nt | nt | -39 | nt
COc1ccc(N2CCN(C(=O)c3ccccc3)CC2)c([N+](=O)[O-])c1 | 36% | 1% | -19 | ?
Cc1ccc(S(=O)(=O)NC2=C(N3CCN(Cc4ccccc4)CC3)C(=O)c3ccccc3C2=O)cc1 | ? | 2% | -65* | nt
CC(Sc1nnnn1-c1ccc(O)cc1)C(=O)NC1CCCCC1C (configuration not stated) | ? | nt | -23 | ?
CCn1cc(CN2CCCC(C(=O)Nc3cccc(-n4cccn4)c3)C2)c(C)n1 (configuration not stated) | -29% | 15% | -33 | 10µM*
CCOCc1c(C(=O)Nc2ccccc2N2CCN(C)CC2)oc2ccccc12 | ? | 11µM* | 12 | 13µM*
CCC(Sc1nnc(-c2ccc(F)cc2)c(-c2ccc(F)cc2)n1)C(=O)NC1CCCC1 (configuration not stated) | nt | nt | 46 | nt
O=C(CSc1nc(=O)[nH]c2c1CCCC2)Nc1ccc(Cl)c(Cl)c1 | nt | nt | -34 | nt
COc1cnc(-c2ccccn2)nc1Oc1ccccc1 | 12µM* | -4% | -31 | ?
O=C(c1cc(COc2ccc3ncccc3c2)on1)N1CCCCCC1 | 19% | ? | -37 | -17%
CCOc1cc2[nH]c(=O)n(CCCCC(=O)N3CCN(c4ccc(OC)cc4)CC3)c(=O)c2cc1OCC | nt | nt | 3 | nt
CC1=C(C(=O)Nc2ccc(Cl)cc2)C(C(C)C)n2nc(SCc3cccc(C)c3)nc2N1 (configuration not stated) | nt | nt | 9 | nt
CC(C)COC(=O)n1c(=O)oc2cc(S(=O)(=O)N3CCCCC3)ccc21 | 8.3µM* | 1% | ? | nt
COc1cc2c(cc1O)CC[n+]1cc3c(OC)c(OC)ccc3cc1-2 | 0.41µM* | -8%[8.37 µM] | -32 | 0.12µM*
COc1ccc(NC(=O)C2CCN(c3ncnc4c3nc3n4CCCCC3)CC2)c(OC)c1 | -16% | -27% | -21 | ?
CCC(C)C(=O)N1c2ccccc2C(=C2SC(C(=O)OC)=C(C(=O)OC)S2)C(=S)C1(C)C (configuration not stated) | 9.3µM* | ? | -25 | ?
CCCOc1cccc(C2c3c(oc4ccccc4c3=O)C(=O)N2c2nncs2)c1 (configuration not stated) | nt | nt | -16 | nt
COc1cc2c(cc1OC)C(COc1cccc(C(F)(F)F)c1)NCC2 (configuration not stated) | ? | ? | -71* | -19%
COc1cc(NC(=O)c2cccc(Cl)c2)c(OC)cc1NC(=O)CN1CCCCC1 | -15% | 35µM* | ? | -20%
